Screening data from PubChem.
PI5P4Ka inh: qHTS for Inhibitors of phosphatidylinositol 5-phosphate 4-kinase (PI5P4K). PI5P4Kalpha enzyme, ADP-Glo luminescence, 60 min; hits give low values. max response, %. hit rate 1.2% among 330,000; active = max response of -50% or lower; inconclusive = between -30% and -50%; inactive = -30% or higher; also: value at the top dose of about 77 µM
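ADP-Glo luminescence end-point after a 60 min room-temperature kinase reaction. PI5P4Kalpha and substrate in HEPES pH 7.4 buffer with EGTA, 0.1% CHAPS and 5% DMSO; ATP at 5 microM final.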
L3MBTL1 inh: qHTS Assay for the Inhibitors of L3MBTL1 | Lethal(3)malignant brain tumor-like protein 1 (Homo sapiens), Q9Y468 | AlphaScreen L3MBTL1–H3K9me1 peptide binding | Potency, µM (series often up to 57.1 µM), most hits filed as inhibitors | hit rate 0.66% among 230,000 | AID 485360, 2010; also: nearly all actives have a fitted effect of over 60% in size
Target sequence (Q9Y468 whole entry, looked up): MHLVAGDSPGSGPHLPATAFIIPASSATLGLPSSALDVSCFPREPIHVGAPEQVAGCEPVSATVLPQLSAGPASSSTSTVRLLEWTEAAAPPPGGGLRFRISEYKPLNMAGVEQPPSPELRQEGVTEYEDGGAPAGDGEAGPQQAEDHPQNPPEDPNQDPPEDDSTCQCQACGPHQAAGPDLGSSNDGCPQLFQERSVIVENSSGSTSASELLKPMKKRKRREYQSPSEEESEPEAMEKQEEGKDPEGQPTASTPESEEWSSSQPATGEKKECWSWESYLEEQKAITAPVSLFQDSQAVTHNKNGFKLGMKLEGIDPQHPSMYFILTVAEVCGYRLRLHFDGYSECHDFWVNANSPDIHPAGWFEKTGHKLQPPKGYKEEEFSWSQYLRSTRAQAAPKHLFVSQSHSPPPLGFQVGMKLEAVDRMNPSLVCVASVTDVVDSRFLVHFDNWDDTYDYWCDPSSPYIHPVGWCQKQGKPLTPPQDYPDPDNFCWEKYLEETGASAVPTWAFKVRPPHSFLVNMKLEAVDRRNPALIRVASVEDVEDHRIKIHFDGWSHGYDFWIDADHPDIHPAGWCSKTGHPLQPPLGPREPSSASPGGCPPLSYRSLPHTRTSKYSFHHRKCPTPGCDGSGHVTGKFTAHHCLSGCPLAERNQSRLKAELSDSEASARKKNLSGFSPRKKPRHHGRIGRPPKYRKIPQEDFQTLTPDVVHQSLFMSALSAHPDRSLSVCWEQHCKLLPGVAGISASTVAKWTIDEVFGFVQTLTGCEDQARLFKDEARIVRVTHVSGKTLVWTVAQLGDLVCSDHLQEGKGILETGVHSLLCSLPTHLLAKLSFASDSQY
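L3MBTL1 50 nM + b-AHA-H3(1-15)K9me1 75 nM, 30 min RT; compound added, 30 min RT; streptavidin donor/Ni-chelate acceptor beads 10 ug/mL each final, 30 min RT dark; AlphaScreen read.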
JMJD2A Tudor: qHTS Assay for Inhibitors of JMJD2A-Tudor Domain | AlphaScreen JMJD2A-Tudor / H3K4me3 peptide binding | AID 504339, 2011 | Lysine-specific demethylase 4A (Homo sapiens), O75164 | hit rate 4.4% among 390,000 | Potency, µM (highest dose often 114 µM), most hits filed as inhibitors; also: nearly all actives have a fitted effect of over 50% in size
KDM4E inh: qHTS Assay for Inhibitors of Human Jumonji Domain Containing 2E (JMJD2E); Lysine-specific demethylase 4E (Homo sapiens), B2RXH2; JMJD2E catalytic domain, FDH-coupled NADH fluorescence (FDH is formaldehyde dehydrogenase); Potency, µM (top dose mostly 57.1 µM), hits mostly inhibitors; hit rate 1.6% among 230,000; AID 2147, 2009; active = well fitted inhibition curve with a large enough effect, not every such curve was filed as active; inconclusive = small, poorly fitted or top-dose-only effect, or another doubt; inactive = no such curve, though single readings can be large or run the other way; also: nearly all actives have a fitted effect of over 50% in size
HP1b chromo inh: HTS for Inhibitors of HP1-beta Chromodomain Interactions with Methylated Histone Tails. Chromobox protein homolog 1 (Homo sapiens), P83916. AlphaScreen HP1-beta / biotin-H3K9me3 peptide binding. Potency, µM (doses to about 114 µM), most hits filed as inhibitors. hit rate 0.56% among 390,000. AID 540317, 2011; also: nearly all actives have a fitted effect of over 70% in size
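Compound inhibition of the preformed complex between 50 nM HP1-beta and 50 nM biotinylated H3K9me3 peptide was read by AlphaScreen. Buffer was PBS pH 7.4 with 0.01% Tween-20. Incubations ran 30 min at room temperature, with 10 ug/mL donor/acceptor beads.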
BAZ2B inh: qHTS Assay for Inhibitors of BAZ2B | Bromodomain adjacent to zinc finger domain protein 2B (Homo sapiens), Q9UIF8 | AlphaScreen BAZ2B-H3K14Ac peptide displacement | Potency, µM (highest dose often 114 µM), actives largely listed as inhibitors | hit rate 4.4% among 360,000; also: nearly all actives have a fitted effect of over 60% in size
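Compounds, titrated to a top concentration of 110 uM, were incubated 30 min at room temperature with preformed BAZ2B/acetyl-K14 H3 peptide complex (50 nM each). Proximity signal was measured by AlphaScreen after 20 min with beads.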
Hits are given with their value; 0 = inactive; ? = inconclusive; - = no result given; [ ] = remark or other dose. Hits are enriched below; roughly 5.7% of the tested compounds scored in any of these assays. Unless noted, calls follow the shape of the dose curve; as a rule, active = well fitted inhibition curve with a large enough effect; inconclusive = small, poorly fitted or top-dose-only effect; inactive = no such curve, though single readings can be large or run the other way.

SMILES	PI5P4Ka inh	L3MBTL1 inh	JMJD2A Tudor	KDM4E inh	HP1b chromo inh	BAZ2B inh
Cc1onc(-c2ccccc2Cl)c1C(=O)OCC(=O)c1ccc2c(c1)OCCO2	0	0	?	?	0	0
CCCC1=Nc2cc(C(=O)NC3CCC(C)CC3)ccc2Sc2ccccc21 (stereo unspecified)	-	-	0	-	0	0
COc1cccc(NC(=O)Cn2c(-c3nonc3N)nc3ccccc32)c1	-	-	0	-	0	0
Cc1oc(-c2ccc(Cl)cc2)nc1CN1CCC(C(=O)NCCCN2CCN(c3cccc(Cl)c3)CC2)CC1	-	-	?	-	0	?
CC(Cc1ccc(OCC(=O)O)cc1)NCC(O)c1cccc(Cl)c1 (stereo unspecified)	-	-	-	0	-	-
O=[N+]([O-])c1ccc(CN2CCN(c3ccc(Cl)cc3)CC2)o1	0	0	17.8µM	-	?	44.7µM
Cc1cc2c(C(C)C)c(O)c(O)c(C=O)c2c(O)c1-c1c(C)cc2c(C(C)C)c(O)c(O)c(C=O)c2c1O	-	?	-	7.1µM	-	16µM
COC(=O)C12CC3=C[C@H](CC3=O)Cc3ccccc3[C@@H]1CNC2=O (stereo partly specified)	-	-	-	0	-	-
O=C(Cc1ccccc1)N1CCN(Cc2c[nH]c3ccccc23)CC1	-	0	0	0	0	0
Cc1cccc(-n2c(O)c(/C=C3/C(c4ccccc4)=Nc4ccccc43)c(=O)[nH]c2=O)c1	0	-	?	?	0	40µM
Cc1cccc(CN2CCN(Cc3ccc(Cl)cc3)CC2)c1	0	-	1.1µM	16µM	?	32µM
C=CCn1c(O)c(C(CC)=NCc2cccnc2)c(=O)[nH]c1=O	0	0	0	0	0	0
Cc1ccc(C)c(N2CCN(C(=O)C3CCN(Cc4nc(-c5cccc(Cl)c5)oc4C)CC3)CC2)c1	-	-	39.8µM	-	0	8.91µM
COc1cccc(N2C(=O)NC(=O)/C(=C/c3ccc4c5c(cccc35)CC4)C2=O)c1	-	0	-	0	-	50µM
Cc1ccc(-n2c(O)c(/C=C3/C(c4ccccc4)=Nc4ccccc43)c(=O)[nH]c2=O)cc1	0	0	?	0	0	?
COc1ccc(CCNCc2ccccc2F)cc1	0	-	20µM	-	0	45µM
CN1CC[C@@]23CCCCC2C1Cc1ccc(O)cc13 (stereo partly specified)	-	-	-	0	-	-
Cc1c(N=Nc2c(O)n(C)c(=O)n(C)c2=O)c(=O)n(-c2ccccc2)n1C	0	0	0	0	0	35µM
O=C(OCCCCN1C(=O)c2ccccc2C1=O)c1ccc(Br)o1	0	0	0	0	0	0
O=[N+]([O-])c1ccc(S(=O)(=O)N2CCn3cccc3C2c2ccccc2F)cc1 (stereo unspecified)	-	-	?	-	0	32µM
COc1ccccc1OCC(=O)N1CCCC(N2CCN(c3ccc(F)cc3)CC2)C1 (stereo unspecified)	0	-	0	-	0	0
Oc1cccc(Nc2ncnc3sc4c(c23)CCCC4)c1	-	-	89.1µM	-	0	0
COc1cc2c(cc1OC)[C@H](C)NCC2	-	-	-	0	-	-
CN1C(=O)C(=Cc2ccc(N3CCCCCC3)o2)C(=O)N(C)C1=S	0	0	?	0	0	?
C[C@]12N[C@@H](Cc3ccccc31)c1ccccc12	-	-	-	0	-	-
SMILES	PI5P4Ka inh	L3MBTL1 inh	JMJD2A Tudor	KDM4E inh	HP1b chromo inh	BAZ2B inh
CCCCn1c(NC(=O)c2ccc(Br)o2)c(C(=O)OCC)c2nc3ccccc3nc21	0	0	0	?	0	0
COC(=O)COc1ccc(/C=C2\C(=O)NC(=S)N(c3ccc(C)cc3)C2=O)cc1OC	-54	-	?	-	0	0
COc1cc(/C=C2\C(=O)NC(=O)N(CCc3ccc(F)cc3)C2=O)ccc1O	-78	0	0	0	0	0
Nc1ccc2ccc3cccc[n+]3c2c1	0	0	0	-	0	0
O=C(Oc1ccc2cc(Br)ccc2c1)N1CCCCCC1	-	0	-	0	-	0
COc1ccc(CCNC(=O)CCn2c(=O)c3ccccc3n(Cc3ccc(Cl)cc3)c2=O)cc1OC	-	-	0	-	0	0
COc1ccc(CCNCc2ccc(Br)cc2)cc1OC	0	-	20µM	-	?	50µM
CCOC(=O)C1CCN(/C=C2/C(=O)NC(=S)N(c3cccc(OC)c3)C2=O)CC1	0	0	0	0	0	0
CCCCC(CC)COP(=O)(OCC(CC)CCCC)OCC(CC)CCCC (stereo unspecified)	0	?	0	-	0	0
CCOc1ccc(N2C(=O)NC(=O)/C(=C\c3ccccc3[N+](=O)[O-])C2=O)cc1	?	0	0	0	0	0
COc1ccc(OC)c(CN2CCN(C(=O)Cc3ccccc3)CC2)c1	0	0	18µM	-	?	?
CCCC1=Nc2cc(C(=O)NCCc3ccc(OC)cc3OC)ccc2Sc2ccccc21	-	-	0	-	0	79.4µM
Cc1ccc2c(c1)C1C[N+](C)(CC(=O)c3ccc(Cl)cc3Cl)CCC1N2C(=O)c1ccc(F)cc1 (stereo unspecified)	0	0	16µM	-	?	-
COc1ccc(OCC(=O)N2CCN(Cc3c[nH]c4ccccc34)CC2)cc1	0	0	3.55µM	0	?	-
CCc1ccccc1N1C(=O)NC(=O)/C(=C\c2cc(C)n(C)c2C)C1=O	0	0	0	0	?	0
CC(=O)N(C)CC#CCN1CCC(O)CC1	-	-	32µM	-	0	-
CC(Cc1ccc(O)cc1)NCC(O)c1ccc(O)c(O)c1 (stereo unspecified)	-58.8	-	-	-	-	-
O=C(CNC1CCCCC1)N1CCC2(CC1)OCCO2	-	-	3.2µM	0	?	?
